# High-throughput results from PubChem.
# This is a sample that favours compounds with a hit; in the whole collection about 13% have one here.
# USP8 inh – blocks human USP8 ubiquitin-rhodamine cleavage. P40818. purified USP8, Ub-rhodamine cleavage fluorescence, 30 min. inhibition, % at 20 µM. actives 4.2% (n = 47,000)
# USP28 inh – inhibitors of human USP28 deubiquitinase; Q96RU2; purified USP28, Ub-rhodamine cleavage fluorescence, 30 min; inhibition, % at 25 µM; actives 3% (n = 47,000); AID 1645857
# Target sequence (Q96RU2 whole entry, looked up): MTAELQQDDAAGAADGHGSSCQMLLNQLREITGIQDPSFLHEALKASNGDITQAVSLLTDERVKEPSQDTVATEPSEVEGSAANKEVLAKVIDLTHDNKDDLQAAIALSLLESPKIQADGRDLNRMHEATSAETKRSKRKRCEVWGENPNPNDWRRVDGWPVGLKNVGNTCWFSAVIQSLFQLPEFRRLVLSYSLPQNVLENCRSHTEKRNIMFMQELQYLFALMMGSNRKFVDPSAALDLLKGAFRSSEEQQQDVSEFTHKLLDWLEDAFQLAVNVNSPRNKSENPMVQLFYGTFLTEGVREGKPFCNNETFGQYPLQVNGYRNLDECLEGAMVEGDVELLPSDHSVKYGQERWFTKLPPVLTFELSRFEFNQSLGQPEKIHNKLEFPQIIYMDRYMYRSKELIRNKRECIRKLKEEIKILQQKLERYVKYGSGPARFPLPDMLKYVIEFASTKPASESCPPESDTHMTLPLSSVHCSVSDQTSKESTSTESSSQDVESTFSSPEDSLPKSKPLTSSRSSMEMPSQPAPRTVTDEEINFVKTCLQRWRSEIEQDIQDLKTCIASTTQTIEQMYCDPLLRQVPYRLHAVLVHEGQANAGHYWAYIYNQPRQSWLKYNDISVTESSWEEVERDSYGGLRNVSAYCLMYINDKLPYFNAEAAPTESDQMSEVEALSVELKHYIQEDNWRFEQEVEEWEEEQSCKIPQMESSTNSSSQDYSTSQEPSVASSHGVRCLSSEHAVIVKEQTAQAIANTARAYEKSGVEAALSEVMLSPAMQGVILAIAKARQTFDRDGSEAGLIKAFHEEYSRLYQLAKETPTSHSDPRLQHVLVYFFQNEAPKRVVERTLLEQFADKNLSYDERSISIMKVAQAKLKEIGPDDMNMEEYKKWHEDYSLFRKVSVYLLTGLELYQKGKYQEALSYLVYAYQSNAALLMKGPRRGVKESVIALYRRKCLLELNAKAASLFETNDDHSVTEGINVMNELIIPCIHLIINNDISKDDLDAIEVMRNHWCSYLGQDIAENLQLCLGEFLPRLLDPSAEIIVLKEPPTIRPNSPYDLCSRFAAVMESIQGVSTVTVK
# USP10 inh – blocks human USP10 ubiquitin-rhodamine cleavage; inhibition, % at 20 µM; Q14694; actives 1.1% (n = 47,000); purified USP10, Ub-rhodamine fluorescence, 60 min; AID 1645856
# USP30 inh – inhibitors of human USP30 deubiquitinase. inhibition, % at 25 µM. AID 1645860. Q70CQ3. actives 5.3% (n = 47,000). purified USP30, Ub-rhodamine cleavage fluorescence
# USP17 block – human USP17-like deubiquitinase inhibition; purified USP17, Ub-rhodamine cleavage fluorescence, 3 h; actives 6.5% (n = 47,000); A8MUK1; inhibition, % at 50 µM
# * = called active by the depositor; i = inactive; / = no result shown. Rule as the data show it: active = inhibition above about 30%; inactive = the rest.
SMILES,USP8 inh,USP28 inh,USP10 inh,USP30 inh,USP17 block
CC(=O)N1CCN(Cc2cc3c(C)nn(-c4ccc(F)cc4)c3[nH]c2=O)CC1,6.1,-13.1,2.3,-46.2,-7.5
Cc1cn2nnc(C(=O)N3CCN(c4cc(Cl)ccc4C)CC3)c2c(=O)[nH]1,16.4,13.0,0.2,13.6,13.0
O=C(Nc1c(C(=O)N2CCCCCC2)oc2ccccc12)C1CCCC1,31.6*,22.7,1.9,26.6,23.6
N#Cc1ccccc1NC(=O)c1cc2c(s1)-c1ccccc1S(=O)(=O)C2,29.9,87.6*,48.7*,82.9*,72.3*
O=[N+]([O-])c1ccc2nc(CSc3nc4ccccc4[nH]3)[nH]c2c1,14.6,-9.1,-7.9,-68.2,4.7
CC(=O)N1CCN(C(=O)Nc2ccc(Cl)cc2)CC2(CNC(=O)C2)C1 (stereo not drawn),-26.0,-6.0,-0.4,5.1,0.2
COc1ccc(S(=O)(=O)N2CCCCC2)cc1NC(=O)COc1ccc2c(c1)CCC2,-4.2,23.5,3.0,15.2,6.3
CC(=O)Nc1cccc(Nc2nc(C)nc3c2CCC3)c1,12.0,13.8,0.2,29.6,13.8
O=C(CN1CCc2ccccc21)Nc1cc(C(=O)O)ccc1O,49.5*,2.2,0.1,-11.8,6.1
Cc1cccnc1NC(=O)c1noc2c1CCc1sccc1-2,3.5,8.4,2.4,14.1,0.4
Cc1sc(NC(=O)CN2CCc3ccccc3C2)nc1-c1ccc2c(c1)CCN2C(=O)C1CCCCC1,76.2*,-2.2,-7.4,-76.2,54.3*
Cc1ccc2oc(=O)c3cc(C(=O)Nc4cccc(C)n4)sc3c2c1,12.3,-0.6,2.6,10.0,14.6
COc1cccc(Nc2cc(C(=O)Nc3ccccc3)ccn2)c1,-0.8,0.7,-0.3,9.6,36.1*
O=C(CSc1nnc(C2CC2)n1-c1ccccc1)c1ccc(F)c(F)c1,6.4,6.4,0.1,32.2*,2.8
CN(C)c1ccc(C(=O)Nc2ccc(S(=O)(=O)N3CCCC3)cc2)cc1,-1.1,42.2*,0.3,-27.7,-7.7
COc1ccc(Cn2c(SCc3ccc(C(=O)NCCc4ccccc4)cc3)nc3ccncc32)cc1,-4.5,29.5,14.2,53.1*,32.0*
O=C(NCC(F)(F)F)c1ccc2ccc(N3CCN(c4ncccn4)CC3)n2c1,-35.8,-153.1,-6.5,i,-125.5
Cc1ccc(N2CC(c3nnc(NC(=O)CCCc4ccccc4)s3)CC2=O)cc1C (stereo not drawn),3.1,-2.3,11.4,-4.3,2.7
CCc1cccc(NC(=O)c2cn(CC)c3nc(C)ccc3c2=O)c1,-10.1,-28.8,-9.2,-113.4,-29.0
CCN1C=C(C(=O)OCc2cccc(C#N)c2)C(C)=NS1(=O)=O,-263.3,-35.8,-6.4,-225.6,-78.1
CN(C)C(=O)c1ccc(-c2ccc(N3CCCCC3)nc2)cc1,2.5,11.5,2.8,13.7,5.7
COc1cccc(N2CC(C)Cn3c2nc2c3c(=O)n(CC(=O)OCc3ccccc3)c(=O)n2C)c1 (stereo not drawn),-20.9,20.5,5.8,38.5*,2.2
Cc1ccc(-c2nc(NC(=O)c3c(F)cccc3F)sc2C)cc1Cl,23.8,9.1,2.6,23.2,36.5*
COc1cccc(CNC(=O)c2cnc3sc4c(n3c2=O)CCC4)c1,-11.2,-0.9,0.3,-55.1,-8.7
COc1cccc(CNC(=O)c2ccc(CSc3nc4ccncc4n3Cc3ccccc3F)cc2)c1,-4.8,34.2*,8.6,53.7*,35.8*
SMILES,USP8 inh,USP28 inh,USP10 inh,USP30 inh,USP17 block
CCOC(=O)N1CCC(NC(=O)c2cc(C(=O)Nc3ccc(S(=O)(=O)N4CCCCC4)cc3)ccc2CO)CC1,-11.8,41.9*,31.8*,78.6*,76.6*
CC(=O)Nc1ccc(C(=O)Nc2cccc(-c3noc(C)n3)c2)cc1,3.7,/,6.0,/,48.5*
Cc1cc(N2CCCCC2)nc2ccc(NC(=O)CCC(=O)NC(C)c3ccc4c(c3)OCCO4)cc12 (stereo not drawn),19.0,17.1,-3.8,11.0,36.5*
O=C(NC1CC1)c1cc(-c2cnc(-c3cccnc3)nc2)cn1CC1CC1,24.5,8.5,4.4,29.3,18.6
COc1ccc(OC)c(NC(=O)c2cnc(NCc3ccccc3F)nc2C)c1,32.8*,-2.4,-1.7,-10.1,2.1
COCCn1c(SCC(=O)Nc2ccccc2C(F)(F)F)nnc1-c1c[nH]c2ccccc12,-12.5,-9.7,0.4,-9.0,-12.4
CCC(=O)N1c2ccc(S(=O)(=O)NCC(=O)NCc3ccc(C)cc3)cc2CC1C (stereo not drawn),1.7,18.9,-0.9,34.2*,14.8
Cc1ccc(C)c2[nH]c(=O)c(CN(CC3CCCO3)S(=O)(=O)c3ccccc3Cl)cc12 (stereo not drawn),18.9,19.8,3.5,33.0*,14.1
O=C(Cc1ccc(-n2c(=O)c3ccccc3n(CC(=O)NCCC3=CCCCC3)c2=O)cc1)NCCc1ccccc1,-5.7,-23.5,9.8,-34.6,6.2
COc1ccccc1C1=NS(=O)(=O)N(C)C(C(=O)NCc2ccccc2)=C1,-25.1,-3.2,0.0,1.4,3.5
O=C(Nc1nc2c(s1)CCCC2C(=O)NCc1ccncc1)c1ccc2c(c1)OCO2 (stereo not drawn),-141.0,37.6*,-1.0,7.0,-15.1
COc1cccc(-n2nnc(-c3nnc(-c4ccccc4C)o3)c2C)c1,-17.4,1.8,5.2,48.8*,-1.7
Cc1ccnc(SCc2cc(=O)n3[nH]c(C)c(-c4ccccc4)c3n2)n1,-108.1,-4.4,2.5,10.2,-15.1
Cc1ccc(NC(=O)Cn2cc(-c3nc(C4CC4)no3)ccc2=O)cc1,29.4,14.5,16.6,36.2*,15.1
Cc1cc(Nc2ccc(C(=O)NCc3ccco3)cc2)n2nc(-c3cccnc3)nc2n1,11.1,11.0,4.6,30.3*,74.7*
Cc1cc(C)cc(-n2cnc3cc(C(=O)NCCC4=CCCCC4)ccc32)c1,-12.4,63.5*,7.1,15.4,0.0
COc1ccc(-c2cncc(-c3cc(NCc4ccc(Cl)cc4)nc(C)n3)c2)cc1,11.3,0.6,4.4,18.2,8.3
COc1cccc(CNc2ncc(-c3cc(C)no3)c([C@H]3CCCO3)n2)c1,0.3,0.4,-1.6,-7.6,-7.9
C/C=C1\CN(C(=O)C(NC(=O)[C@H](N)[C@@H](O)[C@H](O)COC(N)=O)[C@H]2O[C@@H](n3cc(CO)c(=O)[nH]c3=O)[C@H](O)[C@@H]2O)[C@@H]1C(=O)O (stereo partly drawn),-3.1,-12.3,-4.5,-37.6,-110.0
COc1cccc(CNC(=O)CCC(=O)Nc2ccc3nc(N4CCCCC4)cc(C)c3c2)c1,-15.8,-0.1,-2.2,-30.5,-0.2
CCCN1C(=O)c2cc(S(=O)(=O)NCC(C)C)ccc2Oc2cccnc21,1.1,6.3,1.5,7.8,5.4
CC(=O)Nc1ccc(S(=O)(=O)N/N=C/C(C)=C/c2ccco2)cc1,5.4,-21.8,-2.9,-138.5,2.1
Cc1nc(NCc2ccccc2F)ncc1C(=O)NCc1ccccc1,15.7,4.2,4.0,24.0,45.6*
COc1ccccc1-c1nc(-c2nnn(-c3ccc(F)cc3)c2C)no1,-2.2,/,-0.6,/,12.4
COc1ccccc1CNC(=O)c1ccccc1OCc1ccccc1Cl,13.2,28.8,12.3,32.2*,23.7
